Assay [1] can be described thus: NCI Yeast Anticancer Drug Screen. Data for the rad50 strain (AID 155).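 Further: 0% = growth of vehicle-only cultures of the same strain.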 The note with it: S. cerevisiae rad50 strain growth inhibition, active compounds read high. In outline: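 Genetically altered yeast (DNA repair pathway); compound treatment; growth inhibition vs vehicle ctrl.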
The nature of assay [2]: NCI Yeast Anticancer Drug Screen. Data for the mec2-1 strain (AID 157). The settings on record: S. cerevisiae mec2-1 strain, active compounds read high. An outline of the steps:
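Cells of the genetically defined mec2-1 yeast strain are incubated with test compound. Inhibition of growth is calculated against vehicle-treated controls.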

Assay [3] can be described thus: NCI Yeast Anticancer Drug Screen. Data for the sgs1 mgt1 strain (AID 161).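 Further: 0% = growth of cultures given vehicle only.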 The note with it: S. cerevisiae sgs1 mgt1 strain, active compounds read high. In outline: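 Read-out: growth inhibition vs vehicle controls. Cells: mutant yeast strain deficient in DNA damage repair.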
A short description of assay [4]: NCI Yeast Anticancer Drug Screen. Data for the cln2 rad14 strain (AID 165).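 Further: 0% = growth equal to vehicle treated cultures.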 The settings on record: S. cerevisiae cln2 rad14 strain, active compounds read high. In outline:
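The screen exposed genetically defined yeast (cln2 rad14) to test compounds and scored growth inhibition relative to vehicle-treated controls.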

The nature of assay [5]: NCI Yeast Anticancer Drug Screen. Data for the bub3 strain (AID 167). The settings on record: S. cerevisiae bub3 mutant strain, active compounds read high. An outline of the steps:
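Yeast carrying a defined mutation is treated with each compound, and growth is compared with that of vehicle-exposed cells to give inhibition.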

Assay [6] can be described thus: NCI Yeast Anticancer Drug Screen. Data for the mlh1 rad18 strain (AID 175). The note with it: S. cerevisiae mlh1 rad18 strain growth inhibition, active compounds read high. An outline of the steps: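 Compound-treated yeast growth, normalised to vehicle controls. Strain bears defined DNA repair mutations.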
The mark [7] stands for this setting: at 5.0 µM (retest, dose inferred, filed as 0.5).
The mark [8] stands for this setting: at 50.0 µM (retest, dose inferred, filed as 5.0).

Compounds without any hit were thinned out: in the full panel of roughly 79,000, 15% have a hit. A number with no mark means an inactive call. Calls of active or inactive are those of the source. No stated cut-off is given here; in the data, active means growth inhibition above about 70%; inactive means the rest.

Turning to `CCOC(=O)c1c(NC(=O)CBr)sc(C)c1C`, the growth inhibition in assay [1] (setting [7]) was 8%; in assay [1] (setting [8]), 48%; in assay [1] (at 50.0 µM) it was 21.2%; in assay [2] (setting [7]), -3%; in assay [2] (setting [8]) it was 64%; in assay [2] (at 50.0 µM), 7.8%. Besides, the growth inhibition in assay [3] (setting [7]) is 10%; in assay [3] (setting [8]) it was 74% (active); in assay [3] (at 50.0 µM), 32.9%; in assay [4] (setting [7]), 0%; in assay [4] (setting [8]) it was 18%; in assay [4] (at 50.0 µM), -28.4%. Moreover, the growth inhibition is 5% in assay [5] (setting [7]); 65% in assay [5] (setting [8]); 38.1% in assay [5] (at 50.0 µM); 7% in assay [6] (setting [7]); 69% in assay [6] (setting [8]); 21.8% in assay [6] (at 50.0 µM).

As for `O=C1OC(c2ccccc2)(c2ccccc2)Cc2ccccc21`, the growth inhibition in assay [1] (setting [7]) was -4%; in assay [1] (setting [8]) it was 20%; in assay [1] (at 50.0 µM), 94% (active); in assay [2] (setting [7]), -9%; in assay [2] (setting [8]), -4%; in assay [2] (at 50.0 µM) it was 96% (active). In addition, the growth inhibition in assay [3] (setting [7]) was -7%; in assay [3] (setting [8]), -16%; in assay [3] (at 50.0 µM) it was 91% (active); in assay [4] (setting [7]), -4%; in assay [4] (setting [8]), 7%; in assay [4] (at 50.0 µM), 91.3% (active). For the same molecule, the growth inhibition was -27% in assay [5] (setting [7]); -13% in assay [5] (setting [8]); 90.8% (active) in assay [5] (at 50.0 µM); -21% in assay [6] (setting [7]); 8% in assay [6] (setting [8]); 94.8% (active) in assay [6] (at 50.0 µM).

For `CC(C)c1ccc2c(c1)CC[C@H]1[C@](C)(C(=O)O)CCC[C@]21C`, the growth inhibition was -1% in assay [1] (setting [7]); 96% (active) in assay [1] (setting [8]); 91.6% (active) in assay [1] (at 50.0 µM); 2% in assay [2] (setting [7]); 96% (active) in assay [2] (setting [8]); 93% (active) in assay [2] (at 50.0 µM). The growth inhibition in assay [3] (setting [7]) was 10%; in assay [3] (setting [8]), 96% (active); in assay [3] (at 50.0 µM) it was 91.8% (active); in assay [4] (setting [7]), -11%; in assay [4] (setting [8]) it was 96% (active); in assay [4] (at 50.0 µM) it was 91.3% (active). Moreover, the growth inhibition in assay [5] (setting [7]) was -2%; in assay [5] (setting [8]), 95% (active); in assay [5] (at 50.0 µM) it was 90.8% (active); in assay [6] (setting [7]), 9%; in assay [6] (setting [8]) it was 95% (active); in assay [6] (at 50.0 µM), 91.1% (active).

Turning to `c1ccc([P+](C[P+](c2ccccc2)(c2ccccc2)c2ccccc2)(c2ccccc2)c2ccccc2)cc1`, the growth inhibition in assay [1] (setting [7]) was 98% (active); in assay [1] (setting [8]) it was 99% (active); in assay [1] (at 50.0 µM), 47.4%; in assay [2] (setting [7]), 98% (active); in assay [2] (setting [8]) it was 100% (active); in assay [2] (at 50.0 µM), 99.5% (active). In addition, the growth inhibition in assay [3] (setting [7]) is 98% (active); in assay [3] (setting [8]), 99% (active); in assay [3] (at 50.0 µM), 58.4%; in assay [4] (setting [7]), 97% (active); in assay [4] (setting [8]), 99% (active); in assay [4] (at 50.0 µM) it was 99.4% (active). Besides, the growth inhibition is 98% (active) in assay [5] (setting [7]); 99% (active) in assay [5] (setting [8]); 99.7% (active) in assay [5] (at 50.0 µM); 98% (active) in assay [6] (setting [7]); 99% (active) in assay [6] (setting [8]); 99.5% (active) in assay [6] (at 50.0 µM).

For `Cn1c(=O)c2c(nc(OCC(C)(C)C)n2C)n(C)c1=O`, the growth inhibition in assay [1] (setting [7]) is 4%; in assay [1] (setting [8]) it was 2%; in assay [1] (at 50.0 µM) it was -5.2%; in assay [2] (setting [7]) it was 0%; in assay [2] (setting [8]), 5%; in assay [2] (at 50.0 µM), 10.9%. For the same molecule, the growth inhibition is 3% in assay [3] (setting [7]); -1% in assay [3] (setting [8]); 26.1% in assay [3] (at 50.0 µM); 9% in assay [4] (setting [7]); 8% in assay [4] (setting [8]); 8.75% in assay [4] (at 50.0 µM). Besides, the growth inhibition was 0% in assay [5] (setting [7]); 3% in assay [5] (setting [8]); 16.9% in assay [5] (at 50.0 µM); -13% in assay [6] (setting [7]); 3% in assay [6] (setting [8]); 23.8% in assay [6] (at 50.0 µM).

`O=C(CC(c1cccnc1)C(C(=O)c1ccc(Cl)cc1)C(CC(=O)c1ccc(Cl)cc1)c1cccnc1)c1ccc(Cl)cc1` (stereo not given): the growth inhibition in assay [1] (setting [7]) was 80% (active); in assay [1] (setting [8]), 92% (active); in assay [1] (at 50.0 µM), 59.3%; in assay [2] (setting [7]) it was 48%; in assay [2] (setting [8]), 95% (active); in assay [2] (at 50.0 µM), 65.2%. The growth inhibition in assay [3] (setting [7]) was 56%; in assay [3] (setting [8]) it was 96% (active); in assay [3] (at 50.0 µM), 52.2%; in assay [4] (setting [7]), 32%; in assay [4] (setting [8]) it was 96% (active); in assay [4] (at 50.0 µM) it was 36.9%. The growth inhibition in assay [5] (setting [7]) was 11%; in assay [5] (setting [8]), 92% (active); in assay [5] (at 50.0 µM), 30.8%; in assay [6] (setting [7]), 63%; in assay [6] (setting [8]) it was 93% (active); in assay [6] (at 50.0 µM), 87.1% (active).

Take `O=[N+]([O-])c1ccc2c(c1)/C(=N/O)c1ccccc1-2`: the growth inhibition in assay [1] (setting [7]) is 21%; in assay [1] (setting [8]) it was 49%; in assay [1] (at 50.0 µM) it was 88.3% (active); in assay [2] (setting [7]), 0%; in assay [2] (setting [8]), 7%; in assay [2] (at 50.0 µM), 28.4%. The growth inhibition in assay [3] (setting [7]) was 4%; in assay [3] (setting [8]), 20%; in assay [3] (at 50.0 µM) it was 70%; in assay [4] (setting [7]) it was -10%; in assay [4] (setting [8]), 4%; in assay [4] (at 50.0 µM) it was 46.2%. Moreover, the growth inhibition is 8% in assay [5] (setting [7]); 29% in assay [5] (setting [8]); 18.8% in assay [5] (at 50.0 µM); 19% in assay [6] (setting [7]); 38% in assay [6] (setting [8]); 81% (active) in assay [6] (at 50.0 µM).

On to `CO/N=C/c1ccc([N+](=O)[O-])s1`, for which the growth inhibition was -147% in assay [1] (setting [7]); 95% (active) in assay [1] (setting [8]); 65.7% in assay [1] (at 50.0 µM); -44% in assay [2] (setting [7]); 80% (active) in assay [2] (setting [8]); 16.6% in assay [2] (at 50.0 µM). Also, the growth inhibition is -51% in assay [3] (setting [7]); 71% (active) in assay [3] (setting [8]); 33.8% in assay [3] (at 50.0 µM); -63% in assay [4] (setting [7]); 48% in assay [4] (setting [8]); 7.5% in assay [4] (at 50.0 µM). The growth inhibition in assay [5] (setting [7]) is -61%; in assay [5] (setting [8]) it was 76% (active); in assay [5] (at 50.0 µM), 29.7%; in assay [6] (setting [7]), -108%; in assay [6] (setting [8]) it was 94% (active); in assay [6] (at 50.0 µM), 75.5% (active).

With `FC1(F)C2=C(SC3=C(S2)C(F)(F)C3(F)F)C1(F)F`, the growth inhibition was 9% in assay [1] (setting [7]); 99% (active) in assay [1] (setting [8]); 99.2% (active) in assay [1] (at 50.0 µM); -4% in assay [2] (setting [7]); 98% (active) in assay [2] (setting [8]); 70.5% (active) in assay [2] (at 50.0 µM). Besides, the growth inhibition in assay [3] (setting [7]) was 38%; in assay [3] (setting [8]), 100% (active); in assay [3] (at 50.0 µM), 99.1% (active); in assay [4] (setting [7]) it was 6%; in assay [4] (setting [8]), 95% (active); in assay [4] (at 50.0 µM) it was 74.9% (active). Further, the growth inhibition in assay [5] (setting [7]) was -7%; in assay [5] (setting [8]), 95% (active); in assay [5] (at 50.0 µM), 97.7% (active); in assay [6] (setting [7]), 19%; in assay [6] (setting [8]), 97% (active); in assay [6] (at 50.0 µM), 97.7% (active).

`COC(=O)C12CCC(C)(C)CC1C1=CCC3C4(C)CC(O)C(O)C(C)(C(=O)OC)C4CCC3(C)C1(CO)CC2` (stereo not given): the growth inhibition in assay [1] (setting [7]) is 30%; in assay [1] (setting [8]), 97% (active); in assay [1] (at 50.0 µM), 91.5% (active); in assay [2] (setting [7]) it was 30%; in assay [2] (setting [8]) it was 99% (active); in assay [2] (at 50.0 µM) it was 91.7% (active). In addition, the growth inhibition in assay [3] (setting [7]) is 15%; in assay [3] (setting [8]) it was 99% (active); in assay [3] (at 50.0 µM), 91.8% (active); in assay [4] (setting [7]) it was 39%; in assay [4] (setting [8]), 99% (active); in assay [4] (at 50.0 µM), 91.4% (active). Besides, the growth inhibition in assay [5] (setting [7]) was 26%; in assay [5] (setting [8]), 99% (active); in assay [5] (at 50.0 µM), 88.8% (active); in assay [6] (setting [7]), 31%; in assay [6] (setting [8]), 98% (active); in assay [6] (at 50.0 µM), 85.8% (active).
